Out of some 5,500 compounds screened, about 2,000 (36%) were called active. Another 18% or so got no clear call; they are omitted. No stated cut-off is given here; in the data, active means normalized growth mostly below about 0.91 (no sharp cut-off); inconclusive means no clear call, values can overlap the other calls; inactive means mostly above about 0.92. The list shows a part of the results.
Experiment: chemical genetic growth profiling, strain panel (AID 1159580);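 further: tested at 20 µM; growth read once vehicle control cultures reached saturation at 30 °C; 1 = growth at the plate median or of vehicle wells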
Details: S. cerevisiae deletion strains, growth OD
[1] = locus YAL040C, strain CLN3, stronger effect = lower value
[2] = locus YCL061C, strain MRC1 (second series), stronger effect = lower value
[3] = locus YDR150W, strain NUM1, stronger effect = lower value
[4] = locus YDR363W, strain ESC2, stronger effect = lower value
[5] = locus YER002W, strain NOP16, stronger effect = lower value
[6] = locus YMR307W, strain GAS1, stronger effect = lower value
[7] = locus YNL175C, strain NOP13, stronger effect = lower value
[8] = locus YNL197C, strain WHI3, stronger effect = lower value
[9] = locus YNL224C, strain SQS1, stronger effect = lower value
[10] = locus YOR083W, strain WHI5 (second series), stronger effect = lower value
[11] = locus YPL055C, strain LGE1, stronger effect = lower value

Measured: normalized growth

COC(=O)[C@@H](N)Cc1ccc(O)c(O)c1
inactive: [1] 1.03 | [2] 0.971 | [3] 0.958 | [4] 1 | [5] 1 | [6] 0.995 | [7] 1 | [8] 0.984 | [9] 1 | [10] 0.993 | [11] 0.971 | locus YPL241C, strain CIN2, stronger effect = lower value 1.01

N[C@H](CO)C(=O)O
inactive: locus YAL013W, strain DEP1, stronger effect = lower value 1.03 | [1] 1.01 | [2] 1 | [3] 1 | [4] 1.03 | [5] 0.986 | locus YJR075W, strain HOC1, stronger effect = lower value 1.01 | [6] 1 | locus YNL128W, strain TEP1, stronger effect = lower value 0.999 | [7] 0.995 | [8] 0.999 | [9] 0.997 | locus YNL322C, strain KRE1, stronger effect = lower value 1 | [10] 0.996 | [11] 1.02

From PubChem BioAssay AID1159580 (chemical genetic matrix, 2015)
